In all, about 330,000 compounds went through this assay and about 7,300 (2.2%) were called active.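 The calls were made as follows: active = inhibition of at least 40%; inactive = the rest.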 This excerpt belongs to a sample that is enriched for actives.
Assay: growth inhibitors of tim10-1 mutant yeast, primary screen, luminescence, uHTS (AID 463190);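 also: mutant grown at 25 °C; 0% = DMSO wells with yeast and 100% = wells holding no yeast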
Settings: S. cerevisiae tim10-1 ts strain growth, BacTiter-Glo, 24 h; at 20 µM; active compounds read high

| SMILES | inhibition |
| --- | --- |
| CC(C)c1nc(SCC(=O)Nc2cccc(C(=O)O)c2)c2c3c(sc2n1)CCCC3 | 10.1% (inactive) |
| COc1ccc(/C=C2\SC(=O)N(CCC(=O)NCCCn3ccnc3)C2=O)cc1 | 8.52% (inactive) |
| O=c1c2ccccc2nc(N/N=C/c2ccccc2)n1O | 12.3% (inactive) |
| C[C@@H](NC(=O)OC(C)(C)C)c1nnc(S(=O)(=O)Cc2ccccc2)o1 | 45.1% (active) |
| Cc1ccc2c(c1)C1CN(C)CCC1N2S(=O)(=O)c1cccc(F)c1 (stereo not given) | 3.83% (inactive) |
| Cc1ccc([N+](=O)[O-])c(OCCCNCC(C)O)c1 (stereo not given) | 2.12% (inactive) |
| COc1ccccc1OCCC(=O)OCC(=O)NC(=O)NC(C)(C)C | 17.9% (inactive) |
| CN1CCc2c(sc3c2c(NCc2ccco2)nc2nnnn23)C1 | 21.9% (inactive) |
| O=C(COC(=O)/C=C/c1ccc(S(=O)(=O)N2CCCCCC2)cc1)NCc1ccccc1Cl | 35.9% (inactive) |
| O=C(CCCOc1ccc(Cl)cc1Cl)NNC(=O)C1CCC1 | 5.85% (inactive) |
| COc1ccc2c(CC(=O)N3CCc4cc(OC)c(OC)cc4C3)coc2c1 | 8.12% (inactive) |
| Cn1c(N)c(C(=O)COC(=O)/C=C/c2cccc(C(F)(F)F)c2)c(=O)n(C)c1=O | 17.7% (inactive) |
| Cn1c(CN2CCOCC2)nc2cc(NC(=O)c3ccc(Cl)cc3)ccc21 | 15.9% (inactive) |
| C/C(=N\OC(=O)c1ccccc1)c1c(C)nc2cc(C)ccn12 | 5.99% (inactive) |
| O=C(NOCc1ccccc1)c1cccc([N+](=O)[O-])c1 | 21.3% (inactive) |
| CN=C1C=C/C(=N/N=c2\ccn(O)cc2C)C=C1C | 16.6% (inactive) |
| CS(=O)(=O)c1sc2nc(-c3ccccc3)cc(-c3ccccc3)c2c1N | 49.2% (active) |
| Cc1cccc(C)c1NC(=O)CN(C)C(=O)CCC(=O)c1ccccc1 | 9.26% (inactive) |
| COc1ccc(CNC(=O)C(C)NCc2ccccc2Cl)cc1 (stereo not given) | 21.6% (inactive) |
| COC(=O)c1ccc(S(=O)(=O)N2CCc3ccccc3C2)cc1 | -7.78% (inactive) |
| Oc1c(CN2CCCC2)cc(COCc2ccccc2)c2cccnc12 | 14.6% (inactive) |
| Nc1ccccc1Sc1ccc(C(F)(F)F)cc1[N+](=O)[O-] | 40.4% (active) |
| O=C(c1cccc(C(=O)N2CCN(c3ccc(F)cc3)CC2)c1)N1CCN(c2ccc(F)cc2)CC1 | 40.1% (active) |
| COc1ccccc1/C=C/C1=NC(=C\N(C)C)/C(=O)O1 | 21% (inactive) |

| SMILES | inhibition |
| --- | --- |
| CCOc1cc(/C=N/NC(=O)c2cc(-c3ccccc3)nc3ccccc23)ccc1O | 11.6% (inactive) |
| CCN(CC)c1ccc(C2C3CCCCC3(O)CCN2CC(=O)Nc2ccccc2)cc1 (stereo not given) | -17.2% (inactive) |
| O=C(CNC(=O)c1ccccc1)Oc1ccc([N+](=O)[O-])cc1 | 3.17% (inactive) |
| Cc1ccc(N2C(=O)C(Cc3ccccc3)NC2=S)cc1 (stereo not given) | 44.1% (active) |
| CCN(CC)c1ccc(C(=O)N/N=C(\C)c2cccc(OC)c2)cc1 | -18.4% (inactive) |
| COC(=O)C(NS(=O)(=O)c1ccc(F)cc1)c1ccccc1 (stereo not given) | 13.7% (inactive) |
| Cc1c(C(=O)O)nnn1-c1nonc1N | 3.56% (inactive) |
| CCCCn1c(SCC(=O)N2CCOCC2)nc2c1c(=O)n(C)c(=O)n2C | 0.276% (inactive) |
| CS(=O)(=O)c1ccc(C(=O)OCC(=O)NNC(=O)COc2ccc(Cl)cc2)cc1 | -15.1% (inactive) |
| CNC(C)C#Cc1ccc2sc3cc(OC)c(OC)cc3c(=O)c2c1 (stereo not given) | 43.4% (active) |
| CC(C)(C)c1ccc(C(=O)NCc2ccco2)cc1 | 15.4% (inactive) |
| COc1ccc2c(c1)c(C(=O)N/N=C/c1cccs1)c(C)n2C | 44.8% (active) |
| Cc1cccc(NC(=S)N2CCC(c3nc4ccccc4s3)CC2)c1 | 47% (active) |
| NC(=O)N/N=C\c1cccs1 | -3.46% (inactive) |
| CC(=O)N1CCCc2cc(S(=O)(=O)N3CCCC(C(=O)N4CCN(c5cccc(Cl)c5)CC4)C3)ccc21 (stereo not given) | 10.1% (inactive) |
| O=c1ccc2c(-c3ccccc3S(=O)(=O)O)c3ccc(O)c(O)c3oc-2c1O | 38.3% (inactive) |
| Cc1onc(-c2ccccc2)c1C(=O)NNC(=S)NC(=O)c1ccc(F)cc1 | 29.6% (inactive) |
| Cc1ccc(C(=O)N/C(=C/c2cccs2)C(=O)N2CCCCC2)cc1 | 19.1% (inactive) |
| Cc1ccc(-c2csc(NCCc3nc4cc(Cl)c(Cl)cc4n3CCOCCO)n2)cc1 | 33.4% (inactive) |
| Cc1nc(N2CCCCC2)sc1C=O | -8.24% (inactive) |
| COCCOC(=O)C1=C(C)N=c2s/c(=C\c3cccs3)c(=O)n2C1c1cccs1 (stereo not given) | 15.4% (inactive) |
| CC(c1cccnc1)N(CCN(C)C)C(=O)Nc1ccc(Cl)c(Cl)c1 (stereo not given) | 4.37% (inactive) |
| CCCCCCSc1nsc(N)n1 | 26.2% (inactive) |
| CCOC(=O)c1c(NC(=O)C2CC=CCC2C(=O)O)sc(C)c1CC (stereo not given) | 15.4% (inactive) |

| SMILES | inhibition |
| --- | --- |
| CCOC(=O)c1nnn(-c2nonc2OC)c1-c1ccccc1 | 15.2% (inactive) |
| Cc1nc(-c2ccc(Cl)cc2)sc1C(=O)CBr | 50.9% (active) |
| CCNc1nc(NCC)nc(N(C)n2cnnc2)n1 | 13.1% (inactive) |
| O=C(c1ccccc1)N1CCC(CC2CC(c3ccc(Cl)cc3)=NO2)(C(=O)NCC2CCCCC2)CC1 (stereo not given) | 41.2% (active) |
| CCCNC(=O)c1ccc(N2CCC3(CC2)CC(c2ccc(Cl)cc2)=NO3)c([N+](=O)[O-])c1 | 7.65% (inactive) |
| COc1ccccc1CNS(=O)(=O)c1ccc2c(c1)NC(=O)CS2 | -7.01% (inactive) |
| COc1ccc(-c2c(C#Cc3ccccc3)c3ccccc3n2C)cc1 | 14.3% (inactive) |
| Cc1onc(C(=O)NCc2ccc(F)cc2)c1[N+](=O)[O-] | 5.1% (inactive) |
| O=C(Nc1cc(-c2nn(CC(=O)N3CCCCC3)c(=O)c3ccccc23)ccc1N1CCOCC1)c1ccc(Cl)cc1 | 5.87% (inactive) |
| CCC(=O)Nc1nnc(S(=O)(=O)N(CC(C)C)c2ccccc2)s1 | -0.846% (inactive) |
| COC(C/C=C/C(=O)[C@@H](C)OCc1ccccc1)OC | 54.5% (active) |
| Cc1ccc2nc(NCCCNC(=O)c3cnccn3)c(C#N)cc2c1 | 8.4% (inactive) |
| Cc1nc2nc(C)c(CCC(=O)N3CCN(c4ccccc4)CC3)c(C)n2n1 | 1.14% (inactive) |
| NS(=O)(=O)c1ccc(NC(=S)NC(=O)c2cccc(Br)c2)cc1 | 23.9% (inactive) |
| O=C(CSc1ccc(-c2ccc(Br)cc2)nn1)NCC1CCCO1 (stereo not given) | 17.5% (inactive) |
| Cn1c(-c2sc3cc(C(F)(F)F)cnc3c2-c2ccccc2)n[nH]c1=S | 18.5% (inactive) |
| Cc1cc(/C=C2/SC(=O)N(CC(=O)N3CCCC3)C2=O)ccc1N1CCOCC1 | 3.32% (inactive) |
| Nc1nonc1-n1nnc(C(=O)N/N=C/c2c[nH]c3ccccc23)c1-c1ccccc1 | 11.6% (inactive) |
| O=C(c1cc2cc(Br)cc(Br)c2oc1=O)N1CCOCC1 | 7.28% (inactive) |
| O=S(=O)(NCc1ccc2c(c1)OCO2)c1cccc2nsnc12 | 1.8% (inactive) |
| Fc1ccccc1OCCSc1nc2ccccc2o1 | 27.5% (inactive) |
| COC(=O)c1c(-c2ccsc2)oc2ccc(-c3cc(OC)c(OC)c(OC)c3)cc12 | 28.1% (inactive) |
| CCN(CC)C(=O)Oc1ccc(OC(=O)N(CC)CC)cc1 | 32.3% (inactive) |
| C=CCn1c(COc2ccc(F)cc2)nnc1SCC(=O)Nc1cccc(S(N)(=O)=O)c1 | -3.82% (inactive) |

| SMILES | inhibition |
| --- | --- |
| O=C(Oc1ccc([N+](=O)[O-])cc1)c1ccc(Cl)c(S(=O)(=O)N2CCCCC2)c1 | 38.7% (inactive) |
| COc1ccc(NC(=O)CCCN2C(=O)C(c3ccccc3)Oc3cccnc32)cc1 (stereo not given) | 37% (inactive) |
| CCc1cc(C(N)=O)c(NC(=O)c2ccc(OC)cc2)s1 | 45.5% (active) |
| C#CC(CCN1CCCCC1)(OC)c1ccccc1 (stereo not given) | 7.91% (inactive) |
| O=C1CSC(=S)N1c1ccc(Cl)c(Cl)c1 | 42% (active) |
| COc1ccc2oc(-c3cccc(NC(=O)CSc4ccc(Cl)cc4)c3)nc2c1 | 21.6% (inactive) |
| Cc1ccc(N2CCN(C(=O)c3cccs3)CC2)c(C)c1 | -6.62% (inactive) |
| Cc1[nH]c2ccccc2c1C(=O)COC(=O)c1c(-c2ccccc2)noc1C | 52.3% (active) |
| O=S(=O)(Nc1ccc(Oc2ncccn2)c(Cl)c1)c1ccc(F)cc1 | 15.3% (inactive) |
| C/C(Cn1nnc2ccccc21)=N\OC(=O)c1cc(F)c(F)cc1Cl | 37.4% (inactive) |
| COc1nc(NCc2ccc(Cl)cc2)nc(OC)n1 | 6.89% (inactive) |
| CCC1(CC)Cc2ccccc2-c2nc3ccccc3c(=O)n21 | 16.4% (inactive) |
| O=C(Nc1ccccc1F)c1ccc(S(=O)(=O)N2CCCCCC2)cc1 | 18.9% (inactive) |
| CCCc1cc(=O)[nH]c(SCc2cc(=O)oc3c(C)c(C)ccc23)n1 | 10.3% (inactive) |
| COC(=O)c1c(C(=O)OC)c2n(c1C)CCS2 | -20.7% (inactive) |
| Cc1ccc(C(=O)COc2cccc(NC(=O)c3ccco3)c2)cc1 | 40.3% (active) |
| Cc1ccc(S(=O)(=O)NC(C(=O)N2CCOCCOCCOCCOCC2)c2ccccc2)cc1 (stereo not given) | 40.5% (active) |
| O=C1N=C2SCCN2/C1=C\c1c(Cl)cccc1Cl | -18.2% (inactive) |
| C=CCNC(=S)NNC(=O)COc1c(Cl)cc(Cl)cc1Cl | 37.3% (inactive) |
| CCOc1ccc(NC(=O)N(CCC(C)C)C(C)c2ccco2)cc1 (stereo not given) | 15.1% (inactive) |
| CCOc1ccccc1N1CCN(C(=O)c2ccc3[nH]c(C)c(C)c3c2)CC1 | 48.8% (active) |
| N/C(=N\OC(=O)c1cc(-c2ccccc2)nc2ccccc12)c1ccncc1 | 57.4% (active) |
| Cc1cccc(Cn2cnc3c(N)c(C)c(C)cc32)c1 | 16.8% (inactive) |

Source: PubChem BioAssay AID463190 (Sanford-Burnham Center for Chemical Genomics, 2010)
